Potency data for 40 compounds are collected here from PubChem BioAssay (Tox21).

Several values for one entry are separate records, joined by “and”; a condition that tells them apart may be missing. Identical values can stand only once. Records with an inconclusive call do not appear. A call without a number means that no potency is given here. More than one record can exist for a structure, and the calls need not agree. Activity calls are given as the source filed them. Calls come from the whole dose curve; as a rule, active = well fitted cell-killing curve with a large enough effect in the repeat runs; inconclusive = weak or mixed curves; inactive = flat fitted curve, though single readings scatter.
Potency is the fitted concentration of half-maximal effect.

This assay in a line: qHTS assay to identify small molecule antagonists of the estrogen related receptor (ERR) signaling pathway from Tox21 library - cell viability counter screen (AID 1224834). Note: nearly all actives have a fitted effect of over 30% in size. As to conditions: ERR reporter cells viability, CellTiter-Fluor, 17.5 h; series mostly up to 92.4 µM. From the text:
National Center for Advancing Translational Sciences [NCATS]
NIH Chemical Genomics Center [NCGC]
U.S. Environmental Protection Agency [EPA]
National Institutes of Environmental Health Sciences [NIEHS]
National Toxicology Program [NTP]
U.S. Food and Drug Administration [FDA]
Estrogen related receptors (ERRs), the first orphan nuclear receptors discovered, play an important role in the control of cellular energy metabolism. ERRs are required for high-energy production in response to the environmental challenges. ERR-alpha was also identified as an adverse marker for breast cancer progression; ERR-alpha-positive tumors have a poor prognosis. To screen and to identify environmental compounds that perturb the ERR signaling pathways could provide valuable information for potential therapeutic or preventive measures in the treatment of metabolic disease. To differentiate true ERR antagonists or agonist from cytotoxic substances, the assay is multiplexed with cell viability assay.
Tox21 Assay Protocol Summary:
The ERR cells were dispensed at 2,000 cells/5 ul/well in 1536-well white plates using a Multidrop dispenser. After the assay plates were incubated at a 37 C/5% CO2 incubator for 6 hours, 23 nL of compounds dissolved in DMSO, positive and negative controls or DMSO only was transferred to the assay plate by a pin tool. The plates were incubated at 37 C for 17.5 hours. 1 ul/well of CellTiter-Fluor reagent was added into the assay plates using a Flying Reagent Dispenser. After 30-minute incubation at 37 C/5% CO2, the fluorescence intensity in the plates was measured using a ViewLux plate reader.
`O=c1nc(O)n(Cl)c(=O)n1Cl`: the Potency result is “inactive”.
The same measure for `CCC[N+]1(C)CCCC1`: “inactive”.
The result for `C[N+](C)(C)Cc1ccccc1` reads “inactive”; that for `CCCCCCn1cc[n+](C)c1`, “inactive”; that for `CCOP(=S)(OCC)Oc1ccc2c(C)c(Cl)c(=O)oc2c1`, “inactive”.
The result for `CCCCn1cc[n+](C)c1C` reads “inactive”; that for `CC[N+](CC)(CC)CC`, “inactive”.
As to `O=C(O)C(Cl)Cl`, the Potency entry is “inactive”.
The result for `Cc1cc(Cl)ccc1OCC(=O)O` reads “inactive”; that for `O=C(O)c1nc(Cl)ccc1Cl`, “inactive”; that for `CCNc1nc(Cl)nc(NCC)n1`, “inactive”.
With `C[C@]12CCC(=O)C=C1CC[C@@H]1[C@@H]2CC[C@]2(C)C(=O)CC[C@@H]12`, the Potency result was “inactive”.
As for `Nc1ccc(-c2ccc(N)cc2)cc1`, the Potency result is “inactive”.
The result for `C=CCOC(Cn1ccnc1)c1ccc(Cl)cc1Cl` (stereo not given) reads 30.7 µM (active) and 48.6 µM (active) and 29.8 µM (active).
The same measure for `Nc1ccc(-c2ccc(N)c(Cl)c2)cc1Cl`: 54.5 µM (active); for `O=P1(N(CCCl)CCCl)NCCCO1` (stereo not given): “inactive”.
In the case of `O=S(=O)(O)O`, the Potency entry was “inactive”.
The result for `CC(=O)O` reads “inactive”.
The result for `O=[N+]([O-])O` reads “inactive”; that for `CC(Cl)(Cl)C(=O)O`, “inactive”; that for `CCCn1cc[n+](C)c1`, “inactive”.
The same measure for `CCC[N+]1(C)CCCCC1`: “inactive”.
Consider `CCCC[n+]1cccc(C)c1`, for which the Potency result was “inactive”.
The result for `CCCCCCCCCCCC(=O)O` reads “inactive”; that for `CNC`, “inactive”; that for `O=c1[nH]c(=O)n(Cl)c(=O)n1Cl`, “inactive”.
Consider `O=C(O)CCl`, for which the Potency entry is “inactive”.
The same measure for `CCCC[N+]1(C)CCCCC1`: “inactive”; for `CCCCCCCCCCCCCC[P+](CCCCCC)(CCCCCC)CCCCCC`: 17.3 µM (active) and 24.5 µM (active).
The same measure for `O=C(O)C(Cl)(Cl)Cl`: “inactive”; for `CCCC[n+]1ccccc1`: “inactive”.
The result for `O=C(O)CC(O)(CC(=O)O)C(=O)O` reads “inactive”.
With `COP(=O)(OC)OC=C(Cl)Cl`, the Potency entry was “inactive”.
The result for `COP(=O)(OC)C(O)C(Cl)(Cl)Cl` (stereo not given) reads “inactive”; that for `CC(=O)[O][Hg][c]1ccccc1`, 2.41 µM (active) and 3.86 µM (active) and 7.5 µM (active).
On to `O=[N+]([O-])c1ccccc1O`, for which the Potency result was “inactive”.
The result for `Cc1cc(-c2ccc(N)c(C)c2)ccc1N` reads “inactive”; that for `COCC(=O)N(c1c(C)cccc1C)C(C)C(=O)OC` (stereo not given), “inactive”; that for `CCCCCCCCCCCCOS(=O)(=O)O`, “inactive”.
Take `Oc1cccc2cccnc12`: the Potency was 2.74 µM (active) and 2.43 µM (active) and inactive.
